Measured values published in PubChem BioAssay (NCATS).
Records with an inconclusive call do not appear. The source made the active and inactive calls. The call rests on the fitted dose curve; in most records, active means well fitted inhibition curve with a large enough effect; inconclusive means small, poorly fitted or top-dose-only effect; inactive means flat fitted curve, though single readings scatter.

system: SC27B; assay: qHTS profiling for inhibitors of Plasmodium falciparum proliferation (AID 504749); further: nearly all actives have a fitted effect of over 60% in size;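 on activity, negative = inhibition: 0% = DMSO vehicle and full inhibition = artemisinin control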; details: P. falciparum in erythrocytes, SYBR Green DNA, 72 h; series mostly up to 28.7 µM; activity, negative = inhibition: at the top concentration
How it was run: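 P. falciparum-infected erythrocytes (0.3% parasitemia, 2.5% hematocrit) incubated with compound 72 h at 37 C, 5% CO2. Parasite DNA detected by SYBR Green after lysis, overnight at room temperature; normalised to 0.29 uM artemisinin and DMSO.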
Potency means the concentration at half of the fitted maximal effect.

Structure (SMILES) | activity, negative = inhibition | Potency
COc1ccc2[nH]cc(CCNC(C)=O)c2c1 | -10.3% (inactive) | 
Clc1ccc2nsnc2c1NC1=NCCN1 | 3.44% (inactive) | 
NC(=O)OCC(COC(N)=O)c1ccccc1 | 8.62% (inactive) | 
Cc1cnc(C(=O)NCCc2ccc(S(=O)(=O)NC(=O)NC3CCCCC3)cc2)cn1 | 9.62% (inactive) | 
CC(C)(Oc1ccc(C2CC2(Cl)Cl)cc1)C(=O)O (stereo not drawn) | 7.73% (inactive) | 
CN(C)c1nc(N(C)C)nc(N(C)C)n1 | 3.61% [at 12.8 µM] (inactive) | 
CC(=O)OCC(CCn1cnc2cnc(N)nc21)COC(C)=O | 2.18% (inactive) | 
N[C@@H](Cc1c[nH]c2ccc(O)cc12)C(=O)O | 9.96% (inactive) | 
CC[N+](CC)(CC)CCOc1cccc(OCC[N+](CC)(CC)CC)c1OCC[N+](CC)(CC)CC | 10.8% (inactive) | 
NCCCCCC(=O)O | 0.757% [at 12.8 µM] (inactive) | 
O=C1N(c2ccccc2)c2ccccc2C1(Cc1ccncc1)Cc1ccncc1 | -9.46% (inactive) | 
Cc1cc(C(C)(C)C)c(O)c(C)c1CC1=NCCN1 | 1.2% (inactive) | 
Nc1nc2c(ncn2COC(CO)CO)c(=O)[nH]1 | 1.58% [at 12.8 µM] (inactive) | 
CN(C)C(=N)N=C(N)N | 2.44% [at 12.8 µM] (inactive) | 
NC(=O)NO | 7.23% (inactive) | 
NC12CC3CC(CC(C3)C1)C2 | 4.72% (inactive) | 
CC(C)(C)C(=O)Oc1ccc(S(=O)(=O)Nc2ccccc2C(=O)NCC(=O)O)cc1 | 6.09% (inactive) | 
NCCS(=O)(=O)O | 10.2% (inactive) | 
CCCNCC(O)COc1ccccc1C(=O)CCc1ccccc1 (stereo not drawn) |  | 891 nM (active)
O=C(c1ccc(F)cc1)C1CCN(CCn2c(=O)[nH]c3ccccc3c2=O)CC1 | 8.6% (inactive) | 
Cn1cnc2c1c(=O)[nH]c(=O)n2C | 6.91% (inactive) | 
C[C@](N)(Cc1ccc(O)c(O)c1)C(=O)O | -2.42% (inactive) | 
NCCc1cnc[nH]1 | 6.41% (inactive) | 
